Test results: the supplement of paper PMC10849652
Targets with a hit are over-represented here; the source holds about 7,900 in all. About 0.6% of all pairs of compound and target were hits.

How the values were obtained:
Test in all cases: log2 fold change, soluble protein after heating vs DMSO (PISA); higher = thermal stabilisation; K562 cells, 10 uM, 30 min; active = over 0.2 and 3.5 SD of the protein, either way, in both replicates (recomputed)
erlotinib = compound: C#Cc1cccc(Nc2ncnc3cc(OCCOC)c(OCCOC)cc23)c1 [erlotinib]
Summary of the method: (§1)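 Values are thermal stability changes relative to control samples and are taken from duplicates. They are stated as log2 fold changes. Before quantification by TMTpro 16plex LC-MS/MS with equalised channel sums, K562 cells at 2×10^6 cells/mL were treated with 10 μM compound for 30 min, heated in aliquots for 3 min across 48°C-58°C, pooled, extracted in PBS with 0.5% NP-40 at 4°C, and centrifuged at 21,000xg for 90 min to give the soluble supernatant.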

[1] = compound: C/C(=N\NC(=O)C1=CC(=CC=C1)S(=O)(=O)N2CCOCC2)/C3=C(C=CC(=C3)Cl)O
Summary of the method: as §1

[2] = compound: C1=CC(=C(C=C1Cl)C2=NC3=NC=CN=C3C(=N2)NC4=CC=NC=C4)F
Summary of the method: as §1

[3] = compound: C1=CC(=CC=C1C2=NC3=C(N2)C=C(C=C3)C(=O)N)OC4=CC=C(C=C4)Cl
Summary of the method: as §1

[4] = compound: C1=CC2=C(C=CC(=C2)/C=C\3/C(=O)NC(=NCC4=CC=CS4)S3)N=C1
Summary of the method: as §1

[5] = compound: C1=CC2=NC=CN=C2C=C1/C=C/3\C(=O)NC(=O)S3
Summary of the method: as §1

[6] = compound: C1=CC=C(C=C1)C2=NC(=C(N2)C3=CC=NC=C3)C4=CC(=C(C=C4)Cl)O
Summary of the method: as §1

[7] = compound: C1=CC=C2C(=C1)C3=NNC4=CC=CC(=C43)C2=O
Summary of the method: as §1

[8] = compound: C1CCN(C1)C(=O)NC2=CC=CC(=C2)NC3=NC=C(C(=N3)NCCC4=CN=CN4)Br
Summary of the method: as §1

[9] = compound: C1CN(CCC1(CC2=CC=C(C=C2)Cl)N)C3=NC=NC4=C3C=CN4
Summary of the method: as §1

Measured: log2 fold change

LPGAT1 (UniProt Q92604)
inactive: erlotinib -0.005 | [1] 0.022 | [2] 0.201 | [3] -0.274 | [4] 0.183 | [5] 0.098 | [6] -0.043 | [7] -0.025 | [8] 0.017 | [9] 0.115

MIEF1 (UniProt L0R8F8)
inactive: erlotinib 0.025 | [1] 0.102 | [2] 0.021 | [3] -0.022 | [4] -0.073 | [5] -0.072 | [6] 0.033 | [7] 0.02 | [8] -0.107 | [9] 0.019

MFN1 (UniProt Q8IWA4)
Sequence of UniProt Q8IWA4 (Q8IWA4 whole entry, looked up): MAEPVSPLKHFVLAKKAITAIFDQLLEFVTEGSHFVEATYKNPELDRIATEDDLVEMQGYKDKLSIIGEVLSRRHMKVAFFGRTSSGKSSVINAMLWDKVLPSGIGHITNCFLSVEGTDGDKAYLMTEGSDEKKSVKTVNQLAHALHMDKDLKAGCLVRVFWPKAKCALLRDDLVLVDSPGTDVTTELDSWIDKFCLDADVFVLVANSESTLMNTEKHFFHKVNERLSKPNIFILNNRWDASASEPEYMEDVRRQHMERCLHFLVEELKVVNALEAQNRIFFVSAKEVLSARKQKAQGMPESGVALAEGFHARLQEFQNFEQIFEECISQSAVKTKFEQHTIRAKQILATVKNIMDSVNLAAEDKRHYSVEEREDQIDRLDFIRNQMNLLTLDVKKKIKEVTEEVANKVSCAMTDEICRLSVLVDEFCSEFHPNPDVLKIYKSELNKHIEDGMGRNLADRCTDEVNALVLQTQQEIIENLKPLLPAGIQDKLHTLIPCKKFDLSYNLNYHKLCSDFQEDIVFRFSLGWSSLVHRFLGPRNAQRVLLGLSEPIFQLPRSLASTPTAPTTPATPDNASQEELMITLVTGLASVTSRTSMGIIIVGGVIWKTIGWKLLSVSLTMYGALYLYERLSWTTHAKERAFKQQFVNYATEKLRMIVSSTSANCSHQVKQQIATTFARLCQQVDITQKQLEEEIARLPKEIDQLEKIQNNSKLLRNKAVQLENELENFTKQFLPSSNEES
inactive: erlotinib -0.002 | [1] -0.026 | [2] 0.042 | [3] 0.001 | [4] 0.07 | [5] 0.347 | [6] -0.016 | [7] -0.015 | [8] 0.025 | [9] -0.039

LARP1 (UniProt Q6PKG0)
inactive: erlotinib -0.051 | [1] 0.002 | [2] -0.11 | [3] 0.085 | [4] -0.025 | [5] -0.001 | [6] -0.081 | [7] -0.067 | [8] 0.046 | [9] -0.172

KPNB1 (UniProt Q14974)
inactive: erlotinib -0.001 | [1] 0.075 | [2] -0.03 | [3] -0.036 | [4] -0.028 | [5] 0.029 | [6] -0.049 | [7] -0.016 | [8] -0.034 | [9] -0.136

KCTD2 (UniProt Q14681)
inactive: erlotinib 0.177 | [1] -0.154 | [2] -0.125 | [3] -0.126 | [4] 0.158 | [5] -0.062 | [6] 0.055 | [7] -0.106 | [8] 0.26 | [9] -0.005

MED22 (UniProt Q15528)
Sequence of UniProt Q15528 (Q15528 whole entry, looked up): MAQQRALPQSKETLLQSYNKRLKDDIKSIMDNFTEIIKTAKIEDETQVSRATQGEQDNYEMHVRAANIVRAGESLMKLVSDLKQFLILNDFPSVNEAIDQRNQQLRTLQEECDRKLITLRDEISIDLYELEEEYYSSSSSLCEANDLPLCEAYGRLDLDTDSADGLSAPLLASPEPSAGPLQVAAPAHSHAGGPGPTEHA
inactive: erlotinib -0.11 | [1] 0.035 | [2] -0.013 | [3] -0.036 | [4] 0.061 | [5] -0.002 | [6] 0.022 | [7] -0.071 | [8] -0.156 | [9] 0.259

MICOS13 (UniProt Q5XKP0)
Sequence of UniProt Q5XKP0 (Q5XKP0 whole entry, looked up): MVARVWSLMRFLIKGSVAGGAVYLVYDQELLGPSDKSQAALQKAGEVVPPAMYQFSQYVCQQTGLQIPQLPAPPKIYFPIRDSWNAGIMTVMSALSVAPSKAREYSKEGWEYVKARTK
inactive: erlotinib 0.008 | [1] 0.018 | [2] 0.053 | [3] -0.007 | [4] 0.001 | [5] 0.039 | [6] 0.051 | [7] 0.052 | [8] 0.007 | [9] 0.023

KDM3B (UniProt Q7LBC6)
inactive: erlotinib 0.029 | [1] 0.051 | [2] 0.083 | [3] -0.019 | [4] 0 | [5] 0.043 | [6] 0.029 | [7] -0.015 | [8] -0.03 | [9] 0.008

LMBRD2 (UniProt Q68DH5)
inactive: erlotinib 0.015 | [1] -0.007 | [2] 0.097 | [3] 0.011 | [4] 0.022 | [5] 0.038 | [6] 0.016 | [7] -0.118 | [8] -0.073 | [9] 0.1

KEL (UniProt P23276)
inactive: erlotinib 0.011 | [1] 0.042 | [2] 0.008 | [3] 0.13 | [4] -0.005 | [5] 0.147 | [6] -0.029 | [7] -0.067 | [8] -0.013 | [9] -0.001

MAP2K2 (UniProt P36507)
inactive: erlotinib 0.021 | [1] -0.005 | [2] 0.05 | [3] -0.001 | [4] 0.054 | [5] -0.005 | [6] -0.058 | [7] -0.029 | [8] -0.003 | [9] 0.016

MIA2 (UniProt Q96PC5)
inactive: erlotinib 0.01 | [1] 0.044 | [2] 0.04 | [3] -0.044 | [4] -0.033 | [5] 0.035 | [6] 0.021 | [7] -0.092 | [8] 0.003 | [9] 0.041

KIF3B (UniProt O15066)
inactive: erlotinib -0.015 | [1] 0.016 | [2] -0.015 | [3] -0.108 | [4] -0.02 | [5] 0.004 | [6] -0.029 | [7] 0.077 | [8] -0.101 | [9] -0.039

ME2 (UniProt P23368)
Sequence of UniProt P23368 (P23368 whole entry, looked up): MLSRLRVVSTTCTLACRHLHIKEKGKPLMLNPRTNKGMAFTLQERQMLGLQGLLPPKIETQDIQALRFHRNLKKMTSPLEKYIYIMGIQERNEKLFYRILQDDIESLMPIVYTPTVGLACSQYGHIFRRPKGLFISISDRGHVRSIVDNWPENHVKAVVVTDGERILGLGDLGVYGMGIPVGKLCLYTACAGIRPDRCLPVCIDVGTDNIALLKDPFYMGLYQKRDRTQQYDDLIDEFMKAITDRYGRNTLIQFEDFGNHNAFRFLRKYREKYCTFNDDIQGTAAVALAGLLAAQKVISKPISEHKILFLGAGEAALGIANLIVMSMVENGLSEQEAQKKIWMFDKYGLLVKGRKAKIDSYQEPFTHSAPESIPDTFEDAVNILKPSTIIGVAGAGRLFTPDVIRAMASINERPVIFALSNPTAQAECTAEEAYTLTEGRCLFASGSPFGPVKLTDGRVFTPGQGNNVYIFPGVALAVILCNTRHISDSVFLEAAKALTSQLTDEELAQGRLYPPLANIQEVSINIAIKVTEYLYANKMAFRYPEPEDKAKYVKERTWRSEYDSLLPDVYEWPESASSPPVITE
inactive: erlotinib -0.017 | [1] -0.017 | [2] 0.01 | [3] -0.078 | [4] 0.036 | [5] -0.024 | [6] 0.055 | [7] -0.061 | [8] 0.008 | [9] 0.081

LONP2 (UniProt Q86WA8)
inactive: erlotinib 0.07 | [1] -0.111 | [2] 0.263 | [3] 0.131 | [4] -0.021 | [5] 0.065 | [6] 0.168 | [7] 0.067 | [8] -0.037 | [9] -0.002

MICU2 (UniProt Q8IYU8)
inactive: erlotinib -0.013 | [1] -0.013 | [2] -0.06 | [3] -0.002 | [4] -0.038 | [5] -0.015 | [6] 0.103 | [7] 0.018 | [8] 0.045 | [9] -0.042

MFSD8 (UniProt Q8NHS3)
Sequence of UniProt Q8NHS3 (Q8NHS3 whole entry, looked up): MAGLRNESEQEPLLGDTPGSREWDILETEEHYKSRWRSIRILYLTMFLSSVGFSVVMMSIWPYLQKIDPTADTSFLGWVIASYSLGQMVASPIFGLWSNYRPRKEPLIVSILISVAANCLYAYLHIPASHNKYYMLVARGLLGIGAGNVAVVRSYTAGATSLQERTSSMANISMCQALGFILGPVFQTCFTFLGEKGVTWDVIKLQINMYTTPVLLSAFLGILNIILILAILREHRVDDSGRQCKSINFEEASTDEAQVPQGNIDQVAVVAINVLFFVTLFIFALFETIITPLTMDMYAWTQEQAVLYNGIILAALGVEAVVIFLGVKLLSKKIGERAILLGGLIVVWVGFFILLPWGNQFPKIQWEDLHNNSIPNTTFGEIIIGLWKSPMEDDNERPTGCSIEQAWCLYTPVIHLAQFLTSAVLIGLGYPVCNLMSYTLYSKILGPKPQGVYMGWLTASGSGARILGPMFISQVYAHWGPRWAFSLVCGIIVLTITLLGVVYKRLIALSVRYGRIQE
inactive: erlotinib 0.047 | [1] -0.018 | [2] -0.012 | [3] -0.089 | [4] 0.009 | [5] 0.166 | [6] 0 | [7] -0.054 | [8] -0.033 | [9] -0.091

IMMT isoform 4 (UniProt Q16891)
inactive: erlotinib -0.027 | [1] 0.026 | [2] 0.057 | [3] -0.006 | [4] -0.021 | [5] 0.011 | [6] 0.012 | [7] 0.001 | [8] 0.012 | [9] -0.013

MFSD1 isoform 6 (UniProt Q9H3U5)
inactive: erlotinib -0.011 | [1] 0.011 | [2] 0.006 | [3] 0.029 | [4] -0.002 | [5] -0.009 | [6] 0.018 | [7] 0.014 | [8] 0.059 | [9] 0.084

MAPKAPK3 (UniProt Q16644)
inactive: erlotinib 0.034 | [1] -0.012 | [3] -0.041 | [4] 0.024 | [5] -0.069 | [6] 0.256 | [7] 0.029 | [8] 0.021 | [9] -0.054
active: [2] 0.431

KTN1 (UniProt Q86UP2)
Sequence of UniProt Q86UP2 (Q86UP2 whole entry, looked up): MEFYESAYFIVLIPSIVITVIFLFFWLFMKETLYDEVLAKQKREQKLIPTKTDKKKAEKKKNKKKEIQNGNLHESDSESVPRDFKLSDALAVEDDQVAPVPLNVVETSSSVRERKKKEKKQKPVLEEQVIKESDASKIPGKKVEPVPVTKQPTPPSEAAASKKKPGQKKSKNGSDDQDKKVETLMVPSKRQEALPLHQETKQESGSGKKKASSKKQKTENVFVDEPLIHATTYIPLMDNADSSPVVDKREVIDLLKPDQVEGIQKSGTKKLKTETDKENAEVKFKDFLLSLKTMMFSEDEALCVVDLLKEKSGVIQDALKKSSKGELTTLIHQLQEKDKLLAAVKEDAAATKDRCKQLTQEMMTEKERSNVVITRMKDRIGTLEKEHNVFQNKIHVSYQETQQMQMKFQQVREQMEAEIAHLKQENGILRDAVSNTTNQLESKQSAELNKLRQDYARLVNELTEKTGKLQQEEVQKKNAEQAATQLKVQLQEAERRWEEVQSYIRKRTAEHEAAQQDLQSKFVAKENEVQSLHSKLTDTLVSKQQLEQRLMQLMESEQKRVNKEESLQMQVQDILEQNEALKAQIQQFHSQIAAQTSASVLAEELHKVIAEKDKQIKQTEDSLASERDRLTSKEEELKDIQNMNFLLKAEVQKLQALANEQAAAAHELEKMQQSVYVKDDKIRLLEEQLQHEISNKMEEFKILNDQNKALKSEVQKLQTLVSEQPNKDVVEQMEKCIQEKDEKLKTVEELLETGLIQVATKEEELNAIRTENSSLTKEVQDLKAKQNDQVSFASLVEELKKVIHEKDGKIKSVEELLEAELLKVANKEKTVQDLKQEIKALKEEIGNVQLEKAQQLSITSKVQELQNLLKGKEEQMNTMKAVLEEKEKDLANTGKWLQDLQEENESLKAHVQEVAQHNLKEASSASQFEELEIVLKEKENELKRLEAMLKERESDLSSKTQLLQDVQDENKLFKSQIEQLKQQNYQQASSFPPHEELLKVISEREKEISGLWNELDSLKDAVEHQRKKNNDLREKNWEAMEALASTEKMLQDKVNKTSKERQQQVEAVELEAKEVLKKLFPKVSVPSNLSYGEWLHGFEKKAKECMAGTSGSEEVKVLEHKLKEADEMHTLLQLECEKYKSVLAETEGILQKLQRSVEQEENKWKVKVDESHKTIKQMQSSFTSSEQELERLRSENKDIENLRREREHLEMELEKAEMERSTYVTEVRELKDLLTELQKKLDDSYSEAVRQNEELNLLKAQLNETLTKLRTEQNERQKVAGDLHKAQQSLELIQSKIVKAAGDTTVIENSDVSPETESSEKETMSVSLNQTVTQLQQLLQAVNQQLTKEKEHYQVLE
inactive: erlotinib -0.013 | [1] -0.007 | [2] -0.05 | [3] -0.08 | [4] 0.058 | [5] -0.006 | [6] -0.04 | [7] -0.032 | [8] -0.028 | [9] -0.129

LIAS (UniProt O43766)
active: [1] -0.24
inactive: erlotinib 0.068 | [2] 0.011 | [3] 0.019 | [4] 0.014 | [5] 0.007 | [6] -0.273 | [7] 0.009 | [8] 0.028 | [9] 0

KLHDC4 (UniProt Q8TBB5)
inactive: erlotinib -0.066 | [1] -0.075 | [2] -0.174 | [3] -0.013 | [4] 0.077 | [5] -0.123 | [6] -0.081 | [7] 0.07 | [8] -0.113 | [9] 0.119

INPP5B (UniProt P32019)
Sequence of UniProt P32019 (P32019 whole entry, looked up): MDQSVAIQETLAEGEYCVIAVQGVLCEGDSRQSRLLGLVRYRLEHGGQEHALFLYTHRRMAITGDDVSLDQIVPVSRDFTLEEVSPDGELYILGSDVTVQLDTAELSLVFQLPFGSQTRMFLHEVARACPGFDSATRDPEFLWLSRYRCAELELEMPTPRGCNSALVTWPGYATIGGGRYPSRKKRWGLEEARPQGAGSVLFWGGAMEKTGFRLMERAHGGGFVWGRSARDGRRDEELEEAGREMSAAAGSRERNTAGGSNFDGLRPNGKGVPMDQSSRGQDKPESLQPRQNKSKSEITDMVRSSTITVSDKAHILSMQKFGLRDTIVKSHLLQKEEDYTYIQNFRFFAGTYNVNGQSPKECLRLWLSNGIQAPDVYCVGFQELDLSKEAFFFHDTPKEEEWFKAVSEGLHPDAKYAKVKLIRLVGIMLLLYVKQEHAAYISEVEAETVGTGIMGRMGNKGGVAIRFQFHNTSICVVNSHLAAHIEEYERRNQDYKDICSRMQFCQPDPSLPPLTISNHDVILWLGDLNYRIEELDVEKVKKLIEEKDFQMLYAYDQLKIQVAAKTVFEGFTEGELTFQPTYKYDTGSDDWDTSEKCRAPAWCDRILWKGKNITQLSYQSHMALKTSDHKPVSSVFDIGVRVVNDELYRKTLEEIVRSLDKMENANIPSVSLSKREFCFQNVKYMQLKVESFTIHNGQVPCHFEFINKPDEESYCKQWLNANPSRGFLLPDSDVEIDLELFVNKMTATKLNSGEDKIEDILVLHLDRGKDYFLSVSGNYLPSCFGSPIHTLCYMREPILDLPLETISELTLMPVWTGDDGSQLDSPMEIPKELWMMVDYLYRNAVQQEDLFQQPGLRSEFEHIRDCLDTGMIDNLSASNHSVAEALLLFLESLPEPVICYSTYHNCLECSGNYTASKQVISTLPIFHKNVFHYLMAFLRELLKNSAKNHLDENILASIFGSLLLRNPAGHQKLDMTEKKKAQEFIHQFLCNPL
inactive: erlotinib -0.027 | [1] 0.056 | [2] 0.071 | [3] -0.052 | [4] 0.055 | [5] -0.018 | [6] 0.026 | [7] -0.04 | [8] -0.064 | [9] -0.039

KIF2C (UniProt Q99661)
inactive: erlotinib 0.036 | [1] 0.09 | [2] 0.036 | [3] 0.021 | [4] 0.01 | [5] -0.004 | [6] 0.043 | [7] 0.019 | [8] -0.031 | [9] -0.103

MAP1LC3B2 (UniProt A6NCE7)
inactive: erlotinib 0.009 | [1] 0.093 | [2] 0.038 | [3] 0 | [4] -0.031 | [5] 0.052 | [6] 0.016 | [7] 0.083 | [8] -0.002 | [9] 0.036

LUC7L3 (UniProt O95232)
Sequence of UniProt O95232 (O95232 whole entry, looked up): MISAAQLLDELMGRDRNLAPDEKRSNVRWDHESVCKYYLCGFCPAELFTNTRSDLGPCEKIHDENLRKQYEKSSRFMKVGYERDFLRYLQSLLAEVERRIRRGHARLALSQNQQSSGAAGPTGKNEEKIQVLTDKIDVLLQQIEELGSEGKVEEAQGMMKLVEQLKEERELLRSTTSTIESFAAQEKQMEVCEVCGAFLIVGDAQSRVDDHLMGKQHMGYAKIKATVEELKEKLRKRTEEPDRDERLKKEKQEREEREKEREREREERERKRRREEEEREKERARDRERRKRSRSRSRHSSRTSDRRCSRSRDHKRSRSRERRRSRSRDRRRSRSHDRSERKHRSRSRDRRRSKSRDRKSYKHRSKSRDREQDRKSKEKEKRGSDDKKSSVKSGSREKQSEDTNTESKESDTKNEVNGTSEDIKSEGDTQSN
inactive: erlotinib 0.011 | [1] 0.033 | [2] -0.018 | [3] 0.042 | [4] -0.093 | [5] -0.02 | [6] -0.043 | [7] -0.104 | [8] -0.002 | [9] -0.037

LSR (UniProt Q86X29)
inactive: erlotinib 0.022 | [1] 0.022 | [2] -0.08 | [3] 0.002 | [4] -0.019 | [5] 0.019 | [6] -0.105 | [7] -0.114 | [8] -0.038 | [9] 0.073

INPP1 (UniProt P49441)
inactive: erlotinib 0.014 | [1] 0.006 | [2] 0.073 | [3] 0.059 | [4] 0.042 | [5] -0.01 | [6] 0.005 | [7] 0.044 | [8] 0.01 | [9] -0.101
